Bioassay records: PubChem, National Center for Advancing Translational Sciences (NCATS)
Tb PYK inh – qHTS of Trypanosoma Brucei Inhibitors; pyruvate kinase (Trypanosoma brucei), Q57TT1; TbPYK enzyme, Kinase-Glo Plus ATP luminescence, 45 min; Potency, µM (titrated, usually from 76.8 µM), inactives show at the highest dose activity, negative = inhibition, most hits filed as inhibitors; 410,000 tested, 0.12% active; AID 624173, 2012; further: nearly all actives have a fitted effect of over 50% in size
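Readout: single end-point luminescence (Kinase-Glo Plus, 10 min). Reaction conditions were TbPYK/substrate plus 130 uM ADP, 45 min at RT, pH 7.2 TEA buffer. No-enzyme wells served as controls, and data were normalized before concentration-response fitting.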
LmPK inhibitor – qHTS Assay for Inhibitors of Leishmania Mexicana Pyruvate Kinase (LmPK). 290,000 tested, 0.37% active. Potency, µM (highest dose often 57.5 µM), without a hit: top-dose activity change, negative = inhibition, actives largely listed as inhibitors. purified LmPK, Kinase-Glo ATP luminescence, 1 h. Q27686
Target sequence (Q27686 whole entry, looked up): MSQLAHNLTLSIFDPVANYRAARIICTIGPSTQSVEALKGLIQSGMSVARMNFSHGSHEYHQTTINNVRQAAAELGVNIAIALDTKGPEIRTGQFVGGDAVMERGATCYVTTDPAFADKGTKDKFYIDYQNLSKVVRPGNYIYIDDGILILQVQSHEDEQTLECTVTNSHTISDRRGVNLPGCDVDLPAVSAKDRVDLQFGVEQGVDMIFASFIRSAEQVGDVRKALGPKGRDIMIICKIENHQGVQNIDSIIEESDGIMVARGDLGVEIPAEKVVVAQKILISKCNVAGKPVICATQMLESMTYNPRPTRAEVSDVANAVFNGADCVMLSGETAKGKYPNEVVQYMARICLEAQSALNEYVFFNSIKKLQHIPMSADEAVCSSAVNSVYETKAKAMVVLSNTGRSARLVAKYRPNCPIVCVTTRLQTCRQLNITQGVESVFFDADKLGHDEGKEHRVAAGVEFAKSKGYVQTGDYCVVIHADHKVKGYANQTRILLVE
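0.1 nM LmPK, 0.5 mM PEP, 0.1 mM ADP; 50 mM imidazole pH 7.2, 7 mM MgCl2, 50 mM KCl; 1 h RT. Kinase-Glo luminescence readout, normalized to no-enzyme (full inhibition) and uninhibited wells.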
RE007 growth inh – qHTS Assay for Inhibitors of the HIV-1 protein Vpr; AID 651644, 2012; S. pombe RE007 Vpr strain, BacTiter-Glo ATP luminescence, 24 h; Potency, µM (top dose mostly 92.2 µM), without a hit: at the highest dose activity change, negative = less growth, actives largely listed as inhibitors; 360,000 tested, 0.21% active; active means well fitted falling curve with a large enough effect; inconclusive means small, poorly fitted or top-dose-only effect; inactive means no such curve, though single readings can be large or run the other way; further: nearly all actives have a fitted effect of over 50% in size
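Fission yeast strain RE007, carrying one chromosomally integrated HIV-1 vpr copy, was seeded at OD 0.01 in PMG+AL medium with 23 nL pinned compound. After 24 h at 30 °C and 99% humidity, viability was read by BacTiter-Glo luminescence.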
Sm TGR block – qHTS Assay for the Inhibitors of Schistosoma Mansoni Peroxiredoxins | purified TGR, DTNB reduction, TNB absorbance 405 nm | Schistosoma mansoni thioredoxin glutathione reductase (TGR), Q962Y6 | 360,000 tested, 3% active | Potency, µM (top dose mostly 114 µM), inactives show at the highest dose activity change, negative = inhibition, actives largely listed as inhibitors; further: nearly all actives have a fitted effect of over 60% in size
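First, TGR (20 nM dispensed) and NADPH were mixed with compound. Second, a 15 min room-temperature incubation followed. Third, further NADPH and then DTNB were added to start the reaction. Finally, TNB absorbance was monitored kinetically.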
* marks the source's active call; other numbers are inactive results; ? = inconclusive; · = no result given; ! = a repeat was not active; [ ] = another dose, or the depositor's remark. In the library only some 3% were active in any assay of this set; here they are far more common. Unless noted, the call rests on the fitted dose curve; in most records, active means well fitted curve in the direction sought with a large enough effect; inconclusive means small, poorly fitted or top-dose-only effect, or another doubt; inactive means no such curve, though single readings can be large; an effect the other way counts as inactive or inconclusive. On the % scale 0 is the no-effect control and ±100 the full control effect; potency means the concentration at half of the fitted maximal effect.

SMILES	Tb PYK inh	LmPK inhibitor	RE007 growth inh	Sm TGR block
Oc1cccc(C2c3[nH]c4ccccc4c3CCN2Cc2ccoc2)c1 (stereo not given)	-5%	2%	-1%	18µM*
CCN(CC)c1ccc(C2C(C(N)=O)=C(C)Nc3nc(SCc4ccccc4Cl)nn32)cc1 (stereo not given)	-2%	·	·	-6%
Cc1ccc(/C=C2\C(=O)Nc3ccccc32)o1	?	-17%	-28%	25µM*
O=C(Cn1ncc(Cl)c(Cl)c1=O)N1CCOCC1	1%	1%	5%	-29%
N#Cc1ccc2c(=O)n(-c3ccccc3)sc2c1	3.2µM*	·	10µM*	·
Oc1cc2c(cc1CN1CCN(c3ccc(F)cc3)CC1)OCO2	2%	11%	-26%	2.5µM*
COc1ccc(CCN(C)CCc2ccc(OC)c(OC)c2)cc1OC	0%	·	-9%[18.4 µM]	·
O=S(=O)(Cc1noc(-c2ccc(Cl)cc2)n1)Cc1ccco1	0%	1%	-8%	50µM*
CC(=O)Nc1cncc(-c2ccccc2N(C)C)n1	-6%	·	-2%[18.4 µM]	·
Cc1cccc(-c2nc(S(=O)(=O)c3ccccc3)c(N3CCOCC3)o2)c1	-4%	-2%	-3%	45µM*
Nc1ccnn1Cc1ccncc1	0%	0%	-18%	-3%
CC(C)Cn1c(-c2csc3c2CCCC3)n[nH]c1=S	?	10µM*	1%	14%
Cn1c2ccccc2c(=O)c2cc(C#CC3=CCCCC3)ccc21	-17%	·	-13%	2.2µM*
Nc1nc(-c2cccc(Br)c2)cs1	0%	-4%	14µM*	2%
O=C(NCc1ccco1)C(Cc1ccccc1)N1C(=O)C2C3C=CC(C3)C2C1=O (stereo not given)	-13%	1%	-11%	22µM*
O=C(Nc1nc2ccccc2[nH]1)c1ccc(F)cc1	-29%	13µM*	-22%	12%
Cn1c(=O)cc(OCC(=O)N2CCN(c3ccc(F)cc3)CC2)c2ccccc21	-2%	·	·	5%
CC(=O)Nc1ccc(NC(=O)C2CCN(C(=O)NC3CCCCC3)CC2)cc1	4%	-1%	0%	-15%
CCOc1ccc(N/C=C/C(=O)c2ccccc2)c([N+](=O)[O-])c1	25µM*	4µM*	73%	1%
CN(C)c1cccc(CNC(=O)c2ccc3nc([C@@H]4O[C@H](CO)[C@H](O)[C@H](O)[C@H]4O)[nH]c3c2)c1	-1%	·	16%	·
Cc1c(C#N)c(NC(=O)CCl)n(Cc2cccs2)c1C	0%	12%	4%	4µM*
O=C(CCSc1ccc(Cl)cc1)c1cccs1	1%	0%	?	2.2µM*
Cc1ccc(N(CC(=O)NCC2CCCO2)C(=O)CCC(=O)Nc2ccccn2)cc1 (stereo not given)	-2%	2%	-6%	-2%
Cc1cc(C)n2nc(-c3ccsc3-n3c(C)ccc3C)cc2n1	-9%	-3%	-14%	3.5µM*
COc1cc(CNc2cccc3[nH]c(C(F)(F)F)nc23)cc(OC)c1	-25%	-7%	1%	22µM*
SMILES	Tb PYK inh	LmPK inhibitor	RE007 growth inh	Sm TGR block
O=C1NC(=S)N(c2ccccc2F)C(=O)/C1=C\c1cccs1	-29%	14%	27%	7.9µM*
Cc1csc(C(=O)O)c1NC(=O)c1ccc(F)cc1	4%	1%	4%	89µM*
CCSc1ncnc2sc3c(c12)CCC3	4%	3%	6%	10%
Cn1c(=O)c2cn(-c3ccccc3)cc2n(C)c1=O	-6%	5%	-9%	-4%
N#C/C(=C(/O)CCl)c1nc(-c2ccccc2)cs1	-2%	0%	-13%	?
CC(C)(C)c1ccc(CC(=O)N2CCC2(C)C(=O)NS(=O)(=O)c2ccc(Cl)cc2)cc1 (stereo not given)	1%	·	14%	·
O=S(=O)(c1ccccc1)c1nc(-c2ccco2)oc1Nc1ccccc1	-9%	1%	26%	0%
Cc1ccc(C)c(N2CCN(C(=O)Cn3nc(Cc4cccnc4)c4ccccc4c3=O)CC2)c1	-4%	·	·	-2%
Cc1cc(=O)n(Cc2ccccc2)c(O)c1C#N	-8%	0%	5%	?
Cc1ccc(Nc2c(-c3ccc(C)o3)nc3cnccn23)cc1	-24%	-7%	7.9µM*!	10µM*
N#CC(C#N)=Cc1ccc(-c2ccccc2F)o1	1%	-1%	16%	4µM*
CSc1nc(-c2ccc(Cl)cc2)c(C#N)c(=O)[nH]1	-3%	0%	0%	·
COc1ccc(C(=O)c2ccccc2)cc1CN1CCOCC1	20%	·	-4%	·
O=C1N/C(=C\c2ccc(O)cc2)C(=O)c2ccccc21	?	10µM*	-27%	?
O=C1c2ccccc2C(=O)N1OS(=O)(=O)c1ccc(F)cc1	-28%	?	-7%	0.71µM*
CN(Cc1ccccc1)C(=O)[C@H]1CCC(=O)N1Cc1ccco1	-18%	6%	-5%	16µM*
COc1ccc([C@H]2C[C@H](O)[C@@H](n3cc(C4CC4)nn3)CN2C(=O)C2CCCCC2)cc1	-3%	·	-12%	·
Cc1ccc2cc(C3C(C#N)=C(N)Oc4c3ccc3cccnc43)c(=O)[nH]c2c1 (stereo not given)	50%	2%	-20%	11µM*
Cc1c(C#N)c(NC(=O)CCl)n(Cc2ccccc2)c1C	1%	3%	-3%	3.2µM*
O=C1NC(=O)C(=CC=Cc2ccccc2)S1	-3%	·	-8%	·
COc1ccc(C(=O)/C=C/Nc2cc(C)ccn2)cc1	-27%	13µM*	-13%	22%
C[C@H](O)[C@@H]1C(=O)N2CCc3ccc(N4CCOCC4)cc3[C@@H]2C[C@@H]1N(C)C(=O)Nc1ccccc1	5%	·	-3%	·
COc1ccc(C(=O)/C=C/Nc2ccccn2)c(OC)c1	-3%	-9%	?	7%
COc1cc(/C=C/C(=O)OCC(=O)N2CC(=O)Nc3ccccc32)ccc1O	-2%	-6%	5%	45µM*
CCCN1CCN(c2nnc(-n3cccc3C(=O)Nc3cc(Cl)ccc3C)s2)CC1	-15%[15.4 µM]	·	·	-7%
SMILES	Tb PYK inh	LmPK inhibitor	RE007 growth inh	Sm TGR block
Cc1ccc(-n2c3c(cc(C(=O)Nc4ccccc4C(N)=O)c2=O)C(=O)CC(C)(C)C3)cc1	-10%	·	·	3%
O=C(/C=C/c1ccc(O)c(O)c1)c1ccccc1O	-23%	?	?	?
O=C(NCCCO)/C(=C\c1ccco1)NC(=O)c1ccc(Br)o1	4%	1%	-11%	?
COc1ccc(CNC(=S)Nc2ccccc2)cc1	-5%	9%	4%	35µM*
C=C1C(=O)[C@]23C[C@H]1CCC2[C@]1(C)CCC[C@@](C)(C(=O)O)C1C[C@@H]3O (stereo not given in full)	-2%	·	?	·
CCCCCCCN1C(Nc2ccccc2)=NC[C@@H]1Cc1ccccc1	-3%	-4%	2%	-17%
